From PubChem BioAssay come the findings set out here.

Molecules are shown by their SMILES.

Test system in the first assay: not listed separately
Nature of the assay: probe aInhba binding on compound microarray – biochemical, small-molecule microarray, 635/667 nm fluorescence, primary screen (AID 1148).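 Note: score merges 667nm spot fluorescence with signal-to-noise for antibody binding to printed compounds.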 To be noted: higher = more signal.
`COc1ccc([Si](C)(C)[C@H]2[C@H](CC(=O)N3Cc4ccccc4C[C@H]3CO)O[C@@]3(C(=O)N(Cc4ccc(N5C(=O)c6cccc7cccc5c67)cc4)c4ccccc43)[C@@H]2C)cc1` gave a composite z-score of 0.0102.

In the case of `COCC1=C2[C@@H](CCc3ccccc3)OB(O)C[C@@H]2[C@@H]2C(=O)N(C)C(=O)[C@@H]2C1`, the composite z-score was -0.113.

As for `CC(C)OC(=O)CC(=O)CC(O)c1ccc([N+](=O)[O-])cc1` (configuration not stated), the composite z-score is -0.0044.

On to `CC(C)C(=C=CC[C@@H](O)c1cccc(OCCO)c1)C[C@@H](O)c1ccccn1`, for which the composite z-score is -0.13.

For the compound `C=CCC(OC(C)=O)[C@@H]1[C@@H](N(Cc2cccc3ccccc23)C(=O)c2cccc3ccccc23)c2cc(OCCCO)ccc2N1C(=O)c1ccc2ccccc2c1` (some centres not stated), the composite z-score is -0.0288.

As for `CC(=O)N1CC(C(O)C2C=CC3C(=O)NC(=O)C3N2Nc2ccc(Cl)cc2Cl)c2ccccc21` (configuration not stated), the composite z-score stood at 0.16.

In the case of `COC(=O)[C@@]1(Cc2ccc(F)cc2)[C@H]2c3cc(C(=O)N(C)C)n(Cc4c(CO)[nH]cc(C)c4=O)c3C[C@H]2CN1C(=O)c1ccccc1`, the composite z-score is 0.0212.

Take `CC(C)[C@H]1NC(=O)[C@@]23C(=O)N[C@@H](Cc4ccccc4)C2[C@H](C)[C@@]2(C)O[C@H]2C3/C=C/CCC/C=C/CNC(=O)[C@H](Cc2ccccc2)NC1=O` (some centres not stated): the composite z-score was -0.152.

Regarding `CCOC(=O)C[C@H]1[C@H](OC(=O)c2ccccc2-c2ccccc2)[C@@H](NC(=O)c2ccccc2)c2cc(OCCCO)ccc2N1C(=O)c1ccccc1`, the composite z-score was -0.157.

With `COC(=O)[C@@]1(Cc2ccccc2CN=[N+]=[N-])N=C(c2ccc(OCCCO)cc2)O[C@H]1c1ccccc1`, the composite z-score worked out at 0.412.

In the case of `C=C(COC)C(=O)CC[C@@H](OC(=O)c1cccnc1)c1ccccc1OCCO`, the composite z-score was determined as 0.0355.

`CC1CC/C=C\[C@H]2OC34C=CCN(CCN5CCOCC5)C(=O)[C@H]3N(C(C)CO)C(=O)[C@@H]4C2C(=O)O1` (some centres not stated): the composite z-score is -0.0933.

Compound `[N-]=[N+]=NCc1ccccc1[C@H]1OC(c2ccc(OCCCO)cc2)=N[C@@]1(CCS(=O)(=O)c1ccccc1)C(=O)NCc1ccccc1` displayed a composite z-score of 0.282.

For the compound `COc1ccc([Si](C)(C)[C@H]2[C@H](CCO)O[C@@]3(C(=O)N(Cc4ccc(N5C(=O)c6ccccc6Oc6ccccc65)cc4)c4ccccc43)[C@@H]2C)cc1`, the composite z-score was -0.0762.

Take `O=C(NCC(O)CO)[C@@]1(CCS(=O)(=O)c2ccccc2)COC(c2ccc(OCCCO)cc2)=N1` (some centres not stated): the composite z-score stood at 0.228.

`C=CCC(OC(C)=O)[C@@H]1[C@@H](N(Cc2cccc3ccccc23)C(=O)Cc2ccc(F)cc2)c2cc(OCCCO)ccc2N1C(=O)c1ccc(-c2ccccc2)cc1` (some centres not stated) yielded a composite z-score of 0.066.

In the case of `C=CCNC(=O)[C@@H]1[C@H]2C(=O)O[C@H](c3ccccc3)[C@H](c3ccccc3)N2[C@H](c2ccc(O)cc2)[C@@]12C(=O)N(C(=O)OCCOC)c1ccc(C#CCCO)cc12`, the composite z-score was found to be 0.198.

With `C=CCNC(=O)[C@@H]1[C@H]2C(=O)O[C@H](c3ccccc3)[C@H](c3ccccc3)N2[C@H](c2ccc(OCCO)cc2)[C@@]12C(=O)N(C(=O)OCCOC)c1ccc(C#CCCO)cc12`, the composite z-score is -0.0521.

Take `C=CCOC(=O)[C@H]1[C@@H]2C(=O)O[C@@H](c3ccccc3)[C@@H](c3ccccc3)N2[C@@H](c2ccc(OCCOC(=O)[C@H]3C[C@H]4C(=O)N[C@@H](CCCCNC(C)=O)C(=O)N4[C@H]3c3cccc(OCCO)c3)cc2)[C@]12C(=O)Nc1ccc(I)cc12`: the composite z-score was -0.431.

`COCCOC(=O)N1C(=O)[C@@]2(c3cc(C#CC4=CCCCC4)ccc31)[C@H](c1ccc(O)cc1)N1[C@H](c3ccccc3)[C@H](c3ccccc3)OC(=O)[C@H]1[C@@H]2C(=O)NC[C@H](O)c1ccccc1`: the composite z-score is 0.0227.

Turning to `CN1C(=O)C2C=CC(C(O)c3ccc(I)cc3)N(Nc3ccccc3)C2C1=O` (configuration not stated), the composite z-score is -0.0209.

For a further assay, the target named is Torsin-1A (Homo sapiens) (UniProt O14656). Kind of assay: TOR1A wild-type binding on microarray – cell lysate, small-molecule microarray, lysate, 635/667 nm, primary screen (AID 1149). To be noted: COS7 hTOR1A-WT lysate, 635 nm fluorescence, higher = more signal.
Torsin-1A (Homo sapiens), sequence (O14656 whole entry, looked up): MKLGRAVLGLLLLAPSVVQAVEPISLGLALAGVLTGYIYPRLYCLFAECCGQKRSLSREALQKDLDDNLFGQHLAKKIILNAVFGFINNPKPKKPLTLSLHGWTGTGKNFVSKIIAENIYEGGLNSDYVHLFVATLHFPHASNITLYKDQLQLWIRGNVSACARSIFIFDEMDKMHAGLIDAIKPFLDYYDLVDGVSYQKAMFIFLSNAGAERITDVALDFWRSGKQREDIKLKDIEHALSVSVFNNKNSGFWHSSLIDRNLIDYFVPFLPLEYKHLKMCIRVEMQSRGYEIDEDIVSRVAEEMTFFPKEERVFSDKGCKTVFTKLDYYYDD
`CN(C)C(=O)[C@@]1(Cc2ccccc2)COC(c2ccc(OCCCO)cc2)=N1` displayed a composite z-score of 0.0565.

Take `CO[C@H]1O[C@H](CO)[C@@H](OC(=O)CCc2ccccc2)[C@H](OC(=O)c2cc3ccccc3[nH]2)[C@H]1OC(=O)c1cc2ccccc2[nH]1`: the composite z-score was 0.71.

As to `CN1C(=O)C2C=CC(C(O)c3cc(C(F)(F)F)cc(C(F)(F)F)c3)N(Nc3ccccc3)C2C1=O` (configuration not stated), the composite z-score is -1.74.

The compound `COCCOC(=O)N1C(=O)[C@@]2(c3cc(C#CCCO)ccc31)[C@H](C(N)=O)[C@H]1C(=O)O[C@H](c3ccccc3)[C@H](c3ccccc3)N1[C@@H]2c1ccc(OCCO)cc1` displayed a composite z-score of 1.47.

As for `COCCOC(=O)N1C(=O)[C@@]2(c3cc(C#Cc4ccc(OC)cc4)ccc31)[C@H](C(=O)NC[C@H](O)c1ccccc1)[C@H]1C(=O)O[C@H](c3ccccc3)[C@H](c3ccccc3)N1[C@@H]2c1ccc(OCCO)cc1`, the composite z-score was 0.161.

For `COCCOC(=O)N1C(=O)[C@@]2(c3cc(C#CCNC(N)=O)ccc31)[C@H](c1ccc(OCCO)cc1)N1[C@H](c3ccccc3)[C@H](c3ccccc3)OC(=O)[C@H]1[C@@H]2C(N)=O`, the composite z-score is 0.304.

The compound `CC(=O)NCCCC[C@@H]1NC(=O)[C@H]2C[C@@H](C(=O)NCCCCCNC(=O)CS)[C@@H](c3cccc(OCCO)c3)N2C1=O` showed a composite z-score of 0.498.

In turn, `O=C1O[C@H](c2ccccc2)[C@H](c2ccccc2)N2[C@H]1[C@@H](C(=O)N1CCCCCCC1)[C@]1(C(=O)Nc3ccc(C#CC4(O)CCCCCC4)cc31)[C@H]2c1ccccc1OCCO` registered a composite z-score of 3.75.

In the case of `COCCCNC(=O)[C@@]1(c2ccc([N+](=O)[O-])cc2)CC(=O)N(CC23CC4CC(CC(C4)C2)C3)[C@@H]1c1ccc(CO)cc1I`, the composite z-score is 0.676.

`COc1ccc(C#Cc2ccc3c(c2)[C@]2(C(=O)N3)[C@H](C(=O)N3CCCCCCC3)[C@H]3C(=O)O[C@H](c4ccccc4)[C@H](c4ccccc4)N3[C@@H]2c2ccc(O)cc2)cc1` yielded a composite z-score of 0.589.

Regarding `C=C(/C(=C/C[C@H](OC(=O)c1ccncc1)c1cccc(OCCO)c1)c1cnc2ccccc2c1)C(C)C`, the composite z-score was -0.382.

For the compound `CCCCCCCCCCC(O)C1C=CC2C(=O)N(C)C(=O)C2N1Nc1cc(OC)c(OC)c(OC)c1` (configuration not stated), the composite z-score was -0.534.

`Nc1cc(Br)ccc1C(=O)O` had a composite z-score of 0.136.

For `CN(C)C(=O)[C@]1(CCS(=O)(=O)c2ccccc2)N=C(c2ccc(OCCCO)cc2)O[C@@H]1c1ccccc1`, the composite z-score turned out to be 0.957.

For `O=C1N(CCS(=O)(=O)c2ccccc2)Cc2ccccc2[C@@H]2OC(c3ccc(OCCCO)cc3)=N[C@]12CCS(=O)(=O)c1ccccc1`, the composite z-score amounted to 0.827.

`COc1ccc([Si](C)(C)[C@H]2[C@H](CC(=O)N3Cc4ccccc4C[C@H]3CO)O[C@@]3(C(=O)N(Cc4ccc(N5C(=O)c6cccc7cccc5c67)cc4)c4ccccc43)[C@@H]2C)cc1`: the composite z-score is -0.0784.

The compound `COCC1=C2[C@@H](CCc3ccccc3)OB(O)C[C@@H]2[C@@H]2C(=O)N(C)C(=O)[C@@H]2C1` yielded a composite z-score of 0.607.

`CC(C)OC(=O)CC(=O)CC(O)c1ccc([N+](=O)[O-])cc1` (configuration not stated) had a composite z-score of 0.913.

For the compound `CC(C)C(=C=CC[C@@H](O)c1cccc(OCCO)c1)C[C@@H](O)c1ccccn1`, the composite z-score was -0.84.

As to `C=CCC(OC(C)=O)[C@@H]1[C@@H](N(Cc2cccc3ccccc23)C(=O)c2cccc3ccccc23)c2cc(OCCCO)ccc2N1C(=O)c1ccc2ccccc2c1` (some centres not stated), the composite z-score is 0.0265.

For `CC(=O)N1CC(C(O)C2C=CC3C(=O)NC(=O)C3N2Nc2ccc(Cl)cc2Cl)c2ccccc21` (configuration not stated), the composite z-score is -0.291.

In the case of `COC(=O)[C@@]1(Cc2ccc(F)cc2)[C@H]2c3cc(C(=O)N(C)C)n(Cc4c(CO)[nH]cc(C)c4=O)c3C[C@H]2CN1C(=O)c1ccccc1`, the composite z-score came out at 0.475.

On to `CC(C)[C@H]1NC(=O)[C@@]23C(=O)N[C@@H](Cc4ccccc4)C2[C@H](C)[C@@]2(C)O[C@H]2C3/C=C/CCC/C=C/CNC(=O)[C@H](Cc2ccccc2)NC1=O` (some centres not stated), for which the composite z-score amounted to 0.343.

In turn, `CCOC(=O)C[C@H]1[C@H](OC(=O)c2ccccc2-c2ccccc2)[C@@H](NC(=O)c2ccccc2)c2cc(OCCCO)ccc2N1C(=O)c1ccccc1` had a composite z-score of 0.0802.

As to `COC(=O)[C@@]1(Cc2ccccc2CN=[N+]=[N-])N=C(c2ccc(OCCCO)cc2)O[C@H]1c1ccccc1`, the composite z-score was 0.0213.

Compound `C=C(COC)C(=O)CC[C@@H](OC(=O)c1cccnc1)c1ccccc1OCCO` displayed a composite z-score of 0.882.

Regarding `CC1CC/C=C\[C@H]2OC34C=CCN(CCN5CCOCC5)C(=O)[C@H]3N(C(C)CO)C(=O)[C@@H]4C2C(=O)O1` (some centres not stated), the composite z-score is -1.72.

In turn, `[N-]=[N+]=NCc1ccccc1[C@H]1OC(c2ccc(OCCCO)cc2)=N[C@@]1(CCS(=O)(=O)c1ccccc1)C(=O)NCc1ccccc1` had a composite z-score of 0.61.

As to `COc1ccc([Si](C)(C)[C@H]2[C@H](CCO)O[C@@]3(C(=O)N(Cc4ccc(N5C(=O)c6ccccc6Oc6ccccc65)cc4)c4ccccc43)[C@@H]2C)cc1`, the composite z-score is -1.08.

In the case of `O=C(NCC(O)CO)[C@@]1(CCS(=O)(=O)c2ccccc2)COC(c2ccc(OCCCO)cc2)=N1` (some centres not stated), the composite z-score was found to be 1.13.

For `C=CCC(OC(C)=O)[C@@H]1[C@@H](N(Cc2cccc3ccccc23)C(=O)Cc2ccc(F)cc2)c2cc(OCCCO)ccc2N1C(=O)c1ccc(-c2ccccc2)cc1` (some centres not stated), the composite z-score was 0.143.

In turn, `C=CCNC(=O)[C@@H]1[C@H]2C(=O)O[C@H](c3ccccc3)[C@H](c3ccccc3)N2[C@H](c2ccc(O)cc2)[C@@]12C(=O)N(C(=O)OCCOC)c1ccc(C#CCCO)cc12` registered a composite z-score of 0.463.

The compound `C=CCNC(=O)[C@@H]1[C@H]2C(=O)O[C@H](c3ccccc3)[C@H](c3ccccc3)N2[C@H](c2ccc(OCCO)cc2)[C@@]12C(=O)N(C(=O)OCCOC)c1ccc(C#CCCO)cc12` had a composite z-score of 0.625.

The compound `C=CCOC(=O)[C@H]1[C@@H]2C(=O)O[C@@H](c3ccccc3)[C@@H](c3ccccc3)N2[C@@H](c2ccc(OCCOC(=O)[C@H]3C[C@H]4C(=O)N[C@@H](CCCCNC(C)=O)C(=O)N4[C@H]3c3cccc(OCCO)c3)cc2)[C@]12C(=O)Nc1ccc(I)cc12` registered a composite z-score of 0.96.

Regarding `COCCOC(=O)N1C(=O)[C@@]2(c3cc(C#CC4=CCCCC4)ccc31)[C@H](c1ccc(O)cc1)N1[C@H](c3ccccc3)[C@H](c3ccccc3)OC(=O)[C@H]1[C@@H]2C(=O)NC[C@H](O)c1ccccc1`, the composite z-score was determined as 0.184.

The compound `CN1C(=O)C2C=CC(C(O)c3ccc(I)cc3)N(Nc3ccccc3)C2C1=O` (configuration not stated) had a composite z-score of 0.338.
